Measurements reported in the supplement of paper PMC9254222.
Whole data set: some 1,100 compounds, median “Renilla luciferase signal (cell health) relative to plate median” near 0.97, cut for the highest 2% near 1.6. The sample as a whole holds a higher share of the highest values than the screen did.

Test system: HEK293T (UBE3A T485A transfected, BAR Wnt reporter)
Assay: Renilla luciferase signal (cell health) relative to plate median (fold (linear ratio)); higher = higher Renilla signal
Conditions: 24 h
Summary of the method: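 Using Fugene 6, HEK293T cells in white 384-well plates (4500 cells/well; DMEM, 10% FBS, 37°C, 5% CO2) were transfected with a BAR firefly luciferase Wnt reporter, TK-Renilla and an expression plasmid. After four hours, robots dosed the chemicals at 0.01–100 uM, and a Dual-Glo luciferase readout followed 24 h later. Per-plate median-centred firefly/Renilla ratios gave Wnt activity, while per-plate median-centred raw Renilla signals gave cell health. Four biological replicates were averaged.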

SMILES | Renilla luciferase signal (concentration: 0.1 uM) | Renilla luciferase signal (concentration: 1 uM) | Renilla luciferase signal (concentration: 10 uM) | Renilla luciferase signal (concentration: 100 uM) | Renilla luciferase signal (concentration: 0.01 uM)
O=C(N[C@@H](Cc1ccccc1)[C@@H](O)C(=O)N1C[C@@H](O)[C@@H](O)C1)c1cc2cc(Cl)ccc2[nH]1 [Ingliforib] | 0.797 | 0.711 | 0.851 | 0.148 | –
O.O=C1[N-]S(=O)(=O)c2ccccc21.[Na+] [Sodium saccharin hydrate] | 1.05 | 1.15 | 1.35 | 1.71 | –
CCOCCOCCOCCO [2-[2-(2-Ethoxyethoxy)ethoxy]ethanol] | 0.893 | 0.862 | 0.833 | 0.954 | –
Nc1ccc(Nc2ccccc2)cc1 [N-Phenyl-1,4-benzenediamine] | 0.905 | 0.984 | 0.71 | 0.204 | –
CN(C)C(=O)C1(N2CCCCC2)CCN(CC[C@@]2(c3ccc(Cl)c(Cl)c3)CN(C(=O)c3ccccc3)CCO2)CC1 | 0.903 | 0.888 | 0.664 | 0.0169 | –
O=C1OC(=O)C2C3C=CC(C3)C12 (stereo not drawn) [2-Norbornene-5,6-dicarboxylic anhydride] | 0.885 | 0.853 | 0.966 | 1.39 | –
CCc1nc(N)nc(N)c1-c1ccc(Cl)cc1 [Pyrimethamine] | 1.11 | 1.06 | 1.07 | 0.0813 | –
Cn1cc[nH]c1=S [Methimazole] | 0.331 | 0.23 | 0.141 | 2.27 | –
O=C(O)c1cc(/N=N/c2ccc(S(=O)(=O)Nc3ccccn3)cc2)ccc1O [Sulfasalazine] | 0.788 | 0.885 | 0.691 | 0.277 | –
CN(C)C(=O)Nc1ccc(Cl)c(Cl)c1 [Diuron] | 1.11 | 1.06 | 0.951 | 0.328 | 0.747
CCc1c(C(=O)NN2CCCCC2)nn(-c2ccc(Cl)cc2Cl)c1-c1ccc(Br)cc1 [Surinabant] | 1.06 | 1.07 | 0.127 | 0.363 | –
Cc1c(C)c2c(c(C)c1O)CCC(C)(COc1ccc(CC3SC(=O)NC3=O)cc1)O2 (stereo not drawn) [Troglitazone] | 0.923 | 0.982 | 0.892 | 0.0852 | –
CC=Cc1ccc(O)c(OC)c1 [Isoeugenol] | 0.954 | 1.01 | 0.993 | 0.945 | –
CNCc1cc(F)ccc1Oc1ccc(Cl)c(Cl)c1 | 0.817 | 0.874 | 0.723 | 0.0625 | –
CC(C)(C)C(O)C(Cc1ccc(Cl)cc1)n1cncn1 (stereo not drawn) [Paclobutrazol] | 1.16 | 1.06 | 1.22 | 1.62 | 1.25
O=C(O)CCCCC(=O)O [Hexanedioic acid] | 0.851 | 0.762 | 0.865 | 1.08 | –
O=C(O)c1ccccc1C(c1ccc(O)cc1)c1ccc(O)cc1 [Phenolphthalin] | 1.11 | 1.1 | 0.958 | 0.886 | –
C=CCCCCCCCCCCCC [1-Tetradecene] | 1.14 | 1.17 | 0.992 | 1.23 | –
CN(C)CCOC(c1ccccc1)c1ccccc1.Cl [Diphenhydramine hydrochloride] | 0.825 | 0.842 | 0.836 | 0.491 | –
CCOC(=O)c1ccc([C@H]2CC[C@H](NC[C@H](O)COc3ccc(O)c(NS(C)(=O)=O)c3)CC2)cc1.Cl | 0.973 | 0.878 | 0.753 | 0.0262 | –
COc1cc(S(=O)(=O)[O-])c(C)cc1/N=N/c1c(O)ccc2cc(S(=O)(=O)[O-])ccc12.[Na+].[Na+] | 0.934 | 0.936 | 0.887 | 0.502 | –

SMILES | Renilla luciferase signal (concentration: 0.1 uM) | Renilla luciferase signal (concentration: 1 uM) | Renilla luciferase signal (concentration: 10 uM) | Renilla luciferase signal (concentration: 100 uM) | Renilla luciferase signal (concentration: 0.01 uM)
OCC(CO)(CO)CO [Pentaerythritol] | 0.898 | 1.02 | 1.08 | 2.01 | –
COc1cccc(-c2ccc(/C=C\CN3CCCCCC3)cc2Cl)c1.Cl | 1.01 | 1.16 | 1.14 | 2.06 | –
COC(=O)c1ccccc1O [Methyl salicylate] | 1.22 | 1.13 | 1.23 | 0.53 | –
Nc1ccc2c(c1)C(=O)c1ccccc1C2=O [2-Aminoanthraquinone] | 1.16 | 0.898 | 0.829 | 0.621 | –
O=C(O)Cc1cc(I)c(Oc2cc(I)c(O)c(I)c2)c(I)c1 [Tetrac] | 1.07 | 1.06 | 1.11 | 1.28 | –
O=C(O)CC(O)(CC(=O)O)C(=O)O [Citric acid] | 0.965 | 0.981 | 1.13 | 1.46 | –
Nc1cccc2c(N)cccc12 [1,5-Naphthalenediamine] | 0.805 | 0.822 | 0.856 | 0.73 | –
CCCC(=O)O [Butanoic acid] | 1.03 | 1.11 | 1.14 | 1.73 | –
Cl.Nc1ccn([C@@H]2O[C@H](CO)[C@@H](O)[C@@H]2O)c(=O)n1 [Cytarabine hydrochloride] | 0.829 | 0.907 | 0.626 | 0.809 | –
O=C(O)c1cn(C2CC2)c2cc(N3CCNCC3)c(F)cc2c1=O [Ciprofloxacin] | 0.893 | 1.01 | 0.9 | 0.336 | 1.06
CCCOC(=O)NCCCN(C)C.Cl [Propamocarb hydrochloride] | 0.992 | 0.949 | 0.972 | 1.17 | 0.977
CCCCCCCC/C=C\CCCCCCCC(=O)OC[C@@H](O)[C@H]1OC[C@H](O)[C@H]1O [Sorbitan, mono-(9Z)-9-octadecenoate] | 1 | 0.88 | 0.863 | 0.85 | –
CCCCCCCCCCCC(=O)OC [Methyl dodecanoate] | 0.884 | 0.792 | 0.85 | 0.89 | –
CSC(=O)c1cccc2nnsc12 [Acibenzolar-S-methyl] | 1.18 | 1.05 | 1.07 | 1.8 | 0.985
Fc1ccccc1[C@@H](F)CO[C@H]1CC[C@H](Nc2[nH]cnc3nncc2-3)CC1 | 1.06 | 1.09 | 0.996 | 0.148 | –
Cc1cc(NC(=O)C(=O)O)cc(C)c1Oc1ccc(O)c2c1CCC2 | 1.12 | 1.12 | 0.767 | 1.03 | –
CNCc1ccc(NC(=O)c2c[nH]c3c2C(=O)CCC3)cc1 | 0.616 | 0.8 | 0.437 | 0.144 | –
CCCN(CCC)C(=O)SCC | 0.898 | 1.09 | 0.918 | 2.92 | 0.911
CN(Cc1cnc2nc(N)nc(N)c2n1)c1ccc(C(=O)N[C@@H](CCC(=O)O)C(=O)O)cc1 [Methotrexate] | 0.13 | 0.0382 | 0.0865 | 0.087 | –
Cn1cnc([N+](=O)[O-])c1Sc1ncnc2nc[nH]c12 [Azathioprine] | 0.939 | 0.983 | 0.605 | 0.0481 | –
CCCCCCCCOC(=O)c1cc(O)c(O)c(O)c1 [Octyl gallate] | 0.909 | 0.947 | 0.814 | 0.0786 | –

SMILES | Renilla luciferase signal (concentration: 0.1 uM) | Renilla luciferase signal (concentration: 1 uM) | Renilla luciferase signal (concentration: 10 uM) | Renilla luciferase signal (concentration: 100 uM) | Renilla luciferase signal (concentration: 0.01 uM)
COc1ccc(-c2ccc(=N)n(CCCC(=O)O)n2)cc1 | 0.914 | 0.864 | 0.935 | 1.38 | 0.946
O=C(O)c1cccc(N(Cc2cccnc2)c2ccc(OC(F)F)c(OC(F)F)c2)c1 | 1.15 | 1.14 | 1.24 | 0.322 | –
CCCCCCCCCCCCCCCCCC(=O)O [Octadecanoic acid] | 0.913 | 0.958 | 0.923 | 1.4 | –
CCOC(=O)CCC(=O)OCC [Diethyl butanedioate] | 0.922 | 0.965 | 0.973 | 1.25 | –
NCc1cccc(C2CCN(C(=O)c3ccc(C#Cc4ccccc4F)o3)CC2)c1 | 1.16 | 0.989 | 1.04 | 1.31 | –
O=C1OC(c2ccc(O)cc2)(c2ccc(O)cc2)c2ccccc21 [Phenolphthalein] | 1.1 | 1.09 | 1.15 | 0.0287 | –
N=C(N)c1ccc(OCCCCCOc2ccc(C(=N)N)cc2)cc1.O=S(=O)(O)CCO.O=S(=O)(O)CCO [Pentamidine isethionate] | 1.02 | 2.37 | 0.453 | 0.0508 | –
Cc1ccc(N)cc1O [5-Amino-2-methylphenol] | 1 | 1.22 | 1.28 | 1.78 | –
Sc1nc2ccccc2s1 [2-Mercaptobenzothiazole] | 0.981 | 0.791 | 0.768 | 0.92 | –
Cn1cnc2c1c(=O)[nH]c(=O)n2C [Theobromine] | 0.97 | 0.856 | 1.15 | 1.22 | –
CCOc1cccc(-n2cc(C(=O)N3CCN(c4cc(C(=O)[O-])c5ccccc5c4)CC3)nc2-c2ccc(C)cc2)c1.[Na+] | 0.869 | 0.966 | 0.903 | 0.0785 | –
C#C[C@]1(O)CC[C@H]2[C@@H]3CCC4=CC(=O)CC[C@@H]4[C@H]3CC[C@@]21C [Norethindrone] | 0.942 | 0.982 | 0.94 | 0.294 | –
c1ccc2ccccc2c1 [Naphthalene] | 1.18 | 1.14 | 1.33 | 1.64 | –
CC(C)(C)CC(C)(C)c1ccc(O)c(-n2nc3ccccc3n2)c1 [Octrizole] | 1.08 | 1.17 | 1.27 | 1.31 | –
CCCCCCCCCCCCN1CCCC1=O [1-Dodecyl-2-pyrrolidinone] | 0.846 | 0.856 | 0.929 | 0.883 | –
COC(=O)CSc1cc(/N=c2\sc(=O)n3n2CCCC3)c(F)cc1Cl [Fluthiacet-methyl] | 0.995 | 1.1 | 1 | 1.21 | 1.03
CCCCC(CC)CO (stereo not drawn) [2-Ethyl-1-hexanol] | 0.758 | 0.775 | 0.504 | 1.25 | –
Cc1c(C)c2c(c(C)c1O)CCC(C)(CCCC(C)CCCC(C)CCCC(C)C)O2 (stereo not drawn) [Vitamin E (alpha-tocopherol)] | 1.02 | 0.963 | 1.28 | 1.99 | 1.15
[Cl-].[K+] | 0.999 | 1.06 | 1.02 | 1.88 | 1.13
CCNc1ccccc1 [N-Ethylaniline] | 1.01 | 0.97 | 1.08 | 1.17 | –
